# Laboratory results reported in PubChem BioAssay AID485270 (The Scripps Research Institute Molecular Screening Center, 2010).
# The whole screen tested about 330,000 compounds, of which about 5,800 (1.8%) were called active. No stated cut-off is given here; in the data, active means inhibition mostly above about 38% (no sharp cut-off); inactive means mostly below about 40%. Many of the other results were omitted from the sample, so actives are more common in it than they were.
# Molecular target: Orexin/Hypocretin receptor type 1 (Homo sapiens) (UniProt O43613)
# Sequence (O43613 whole entry, looked up): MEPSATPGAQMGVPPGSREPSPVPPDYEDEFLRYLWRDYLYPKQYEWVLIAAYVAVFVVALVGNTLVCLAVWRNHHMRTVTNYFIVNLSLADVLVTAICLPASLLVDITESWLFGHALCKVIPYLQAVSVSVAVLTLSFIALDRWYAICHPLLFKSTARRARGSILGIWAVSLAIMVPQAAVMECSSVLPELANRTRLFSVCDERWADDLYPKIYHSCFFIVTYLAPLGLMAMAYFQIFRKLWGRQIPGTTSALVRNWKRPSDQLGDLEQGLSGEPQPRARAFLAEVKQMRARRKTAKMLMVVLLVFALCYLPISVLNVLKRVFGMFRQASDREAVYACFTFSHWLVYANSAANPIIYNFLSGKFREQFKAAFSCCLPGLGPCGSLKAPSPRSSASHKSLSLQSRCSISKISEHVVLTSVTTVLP
# Experiment: blocks the human orexin 1 receptor (AID 485270);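 further: 0% = agonist challenge alone and 100% = reference antagonist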
# Details: OX1R-expressing cells, FRET antagonist read-out; at 6.6 µM; hits give high values
row,Structure (SMILES),inhibition
1,CC(C)n1cnc2c(NCc3ccccc3)cc(OCC3CCN(C)CC3)cc21,19.4% (inactive)
2,CC(C)(C)c1ccc(C(=O)NCC(=O)OCN2C(=O)c3ccccc3C2=O)cc1,-0.82% (inactive)
3,CN1CCN(/N=C2/C(=O)Nc3ccc([N+](=O)[O-])cc32)CC1,72.6% (inactive)
4,Cc1nnsc1C(=O)N/N=C/c1ccccc1Cl,3.68% (inactive)
5,Cc1ccnc(Nc2nc3ccccc3s2)n1,55.2% (active)
6,O=C(NCc1cccnc1)c1cc(S(=O)(=O)N2CCOCC2)c(Cl)cc1Cl,2.88% (inactive)
7,CN(CC(=O)Nc1ccc(OC(F)F)cc1)S(=O)(=O)/C=C/c1ccccc1,6.62% (inactive)
8,CC(C)(C)c1cc[n+](-c2[nH]c(=O)sc2/C=N/N=C(\[O-])c2ccccc2)cc1,59.4% (active)
9,CC1(C)CN(c2ccc(-c3ccnc4ncnn34)cc2)C1=O,41.3% (active)
10,COc1cccc(CC2(CO)CCCN(Cc3ccc(OC(F)F)cc3)C2)c1 (configuration not stated),13.4% (inactive)
11,Cc1ccc(C(=O)OCc2nc(N)nc(Nc3ccccc3C)n2)cc1,-2.57% (inactive)
12,O=C(N/N=C/c1c[nH]c2ccccc12)c1cc2ccccc2o1,65.5% (active)
13,COc1ccc(NC(=O)CNc2cc(S(=O)(=O)N3CCOCC3)ccc2N2CCOCC2)c(OC)c1,17.1% (inactive)
14,CCOC(=O)c1cccc(NC(=O)CN(c2ccc(C)cc2)S(=O)(=O)c2c(C)noc2C)c1,68.3% (inactive)
15,CCOc1cc(NC(=S)NCCCOC)c(OCC)cc1NC(=O)c1ccco1,11.1% (inactive)
16,Cc1ccc(/C=C/C(=O)Nc2ccc([N+](=O)[O-])c(NC(=O)/C=C/c3ccc(C)o3)c2)o1,13.2% (inactive)
17,Cc1cc(C(=O)Cn2cnc3cc([N+](=O)[O-])ccc3c2=O)c(C)n1CC1CCCO1 (configuration not stated),53.2% (inactive)
18,COc1cc(C2CC(=O)Oc3cc(OC)c(OC)c(OC)c32)cc(OC)c1OC (configuration not stated),5.32% (inactive)
19,COc1ccc(/C=C2\SC(=O)N(CCC(=O)NCCCn3ccnc3)C2=O)cc1,33.5% (inactive)
20,O=C(CCCCCN1C(=O)c2cccc3cccc(c23)C1=O)NCc1ccco1,9.93% (inactive)
21,COc1ccc(C(CNC(=O)c2cccc(NS(=O)(=O)c3ccc(C)c(F)c3)c2)N2CCCC2)cc1 (configuration not stated),6.44% (inactive)
22,O=S(=O)(Nc1ncnc2sccc12)c1cccc(F)c1,3.31% (inactive)

row,Structure (SMILES),inhibition
1,Cn1nc(-c2ccc(Cl)cc2)c2cc(C(=O)NCc3ccco3)sc21,56.6% (active)
2,COc1ccc(-n2c(C)cc(C(=O)COC(=O)c3cc(OC)c(OC)cc3NC(=O)c3cccs3)c2C)cc1,1.91% (inactive)
3,C#CCOCCOCCOCCNc1nc(N2CCN(C(=O)[C@H](CCC(=O)O)n3cc(CN)nn3)CC2)nc(N2CCN(C(=O)[C@H](CCC(=O)O)n3cc(CN)nn3)CC2)n1,4.4% (inactive)
4,CC(C)(C)OC(=O)C[C@@H]1C/C=C\C[C@H](CC(=O)N[C@@H](CO)Cc2ccccc2)C(=O)N[C@H](Cc2ccccc2)COC1=O,4% (inactive)
5,CCOC(=O)C1=CN(Cc2ccc(Br)cc2)S(=O)(=O)N(C)C1C (configuration not stated),6.18% (inactive)
6,CC1CCCCC12NC(=O)N(CC(=O)OCc1c(F)cccc1Cl)C2=O (configuration not stated),11.8% (inactive)
7,Nc1cccnc1Sc1ccccc1,15.4% (inactive)
8,Cc1cccn2c(=O)c3cc(C(=O)NCC4CCCO4)c(=N)n(Cc4ccc(F)cc4)c3nc12 (configuration not stated),41.5% (inactive)
9,COc1ccc(-c2sc3ccccc3c2-c2ccc(OCCN3CCOCC3)cc2)cc1,-1.97% (inactive)
10,CCN1CCN(c2c(Cl)cccc2NC(=O)c2ccc(Br)o2)CC1,14.6% (inactive)
11,COc1cccc(N=c2oc3c(C)ncc(CO)c3cc2C(N)=O)c1,84.6% (active)
12,Cc1ccc(C)c(S(=O)(=O)N2CCN(c3ncnc4sccc34)CC2)c1,28.6% (active)
13,O=C(Cc1ccccc1)n1nc(-c2ccccc2)nc1NCc1ccco1,16.1% (inactive)
14,O=C(Nc1ccccc1F)c1ccc(Cn2cc(Br)cn2)cc1,8.12% (inactive)
15,Cc1ccc(S(=O)(=O)N2CCN(C(=O)COC(=O)CNC(=O)c3ccc(C(C)(C)C)cc3)CC2)c(C)c1,1.85% (inactive)
16,CCCCNC(=O)CN1C(=O)NC(Cc2ccccc2)(Cc2ccccc2)C1=O,28.3% (inactive)
17,COc1ccc(N2CC(C(=O)NCCN3C(=O)S/C(=C\c4cccnc4)C3=O)CC2=O)c(OC)c1 (configuration not stated),153% (active)
18,COc1cccc(CC2(CO)CCCN(Cc3nc(-c4cccs4)oc3C)C2)c1 (configuration not stated),45% (active)
19,O=C(CN1C(=O)/C(=C/c2ccccc2F)Sc2ccccc21)NCc1cccnc1,46.6% (active)
20,CC(=O)N/N=C/c1cc2c(cc1[N+](=O)[O-])OCO2,98.3% (active)
21,Cc1cc(-c2ccc(C)c(S(=O)(=O)NCCCN(Cc3ccccc3)C(C)C)c2)on1,22.4% (inactive)
22,Cc1nc2ccccc2n1CC(O)c1ccccc1 (configuration not stated),17.1% (inactive)

row,Structure (SMILES),inhibition
1,C=CCC[C@@H](Cc1ccc(F)cc1)C(=O)OC[C@H](Cc1c[nH]c2ccccc12)NC(=O)[C@@H](CC=C)CC(=O)N(CCO)Cc1ccccc1,7.48% (inactive)
2,CCc1ccccc1NC(=O)c1ccc2snnc2c1,19.6% (inactive)
3,CC1Cc2cc(/C(O)=C3\C(=O)C(=O)N(CCN4CCOCC4)C3c3ccccc3F)ccc2O1 (configuration not stated),6.48% (inactive)
4,O=C(Cn1cc(C(F)(F)F)ccc1=O)Nc1ccc2c(c1)OCCO2,1.4% (inactive)
5,N#C/C(=C1/CCCN1)c1ccccn1,5.71% (inactive)
6,COc1cc(SC#N)ccc1N=Cc1c(C)[nH]n(-c2ccc(C)cc2)c1=O,14.1% (inactive)
7,CCOc1cc(/C=N/NC(=O)c2cccc(S(=O)(=O)N3CCOCC3)c2)ccc1OCC(=O)N(C)C,10% (inactive)
8,COc1cc(/C=C/C(=O)OCC(=O)NC2CC2)cc(OC)c1OC,3.2% (inactive)
9,CCCCNC(=O)C(C)N(CCN(C)C)C(=O)CCCN1C(=O)NC(c2ccc(Cl)cc2)C(C(=O)OCc2ccccc2)=C1C (configuration not stated),13.9% (inactive)
10,O=C(N[C@H]1C/C=C\C(c2cccc(F)c2)N(Cc2ccccc2)C(=O)C1)OCC1c2ccccc2-c2ccccc21 (some centres not stated),5.38% (inactive)
11,CC(OC(=O)c1cc2ccccc2[nH]1)C(=O)N(C)c1ccccc1 (configuration not stated),5.48% (inactive)
12,Cc1ccc(-c2noc(CSc3nnc(-c4ccccc4)n3C)n2)cc1,14.3% (inactive)
13,Cc1ccc(NC(=O)c2cc3ccccc3o2)cc1,4.2% (inactive)
14,CCSc1nsc(NC(=O)Nc2cccc(C(C)=O)c2)n1,84.2% (active)
15,COc1ccc(-c2csc(-c3cccs3)n2)cc1OC,11.9% (inactive)
16,c1ccc2sc(NN=C3CCCC3)nc2c1,3.98% (inactive)
17,O=C(Cc1c(F)cccc1Cl)Nc1ncc([N+](=O)[O-])s1,43.1% (active)
18,Fc1ccc(Nc2nnns2)cc1,11.1% (inactive)
19,O=C(c1ccc(N2CCOCC2)c([N+](=O)[O-])c1)N1CCN(c2ccccc2F)CC1,7.32% (inactive)
20,COc1ccc(-n2c(SCC(=O)Nc3ccc4c(c3)OCO4)nnc2C(C)N2CCCCC2)cc1 (configuration not stated),7.85% (inactive)
21,O=C(CN1C(=O)NC(Cc2c[nH]c3ccccc23)C1=O)Nc1ccccc1C(F)(F)F (configuration not stated),3.6% (inactive)
22,CN1C(=O)[C@H]2[C@@H](/C=C/c3ccccc3)N3C(=O)CN(Cc4ccc(-c5ccccc5)cc4)C(=O)[C@@]3(C)[C@H]2C1=O,-0.45% (inactive)

row,Structure (SMILES),inhibition
1,COc1ccc(CCNC(=O)Cn2c(=O)n(CC3CCCO3)c(=O)c3ccccc32)cc1OC (configuration not stated),7.5% (inactive)
2,O=C(COC(=O)c1ccccn1)NNC(=O)c1ccc([N+](=O)[O-])cc1,57.2% (active)
3,O=C(COC(=O)c1ccc(Br)o1)NC12CC3CC(CC(C3)C1)C2,1.86% (inactive)
4,COCCn1c(C)cc(C(=O)CN2c3cccc4cccc(c34)S2(=O)=O)c1C,24.1% (inactive)
5,CS(=O)(=O)c1ccc(C(=O)NNC(=O)c2cccs2)cc1,1.62% (inactive)
6,NCCN1CCN2C(=O)CN(C(=O)c3ccccc3)CC12 (configuration not stated),6.95% (inactive)
7,CN(Cc1ccccc1)C(=O)COC(=O)/C=C/c1ccc2c(c1)OCO2,4.7% (inactive)
8,O=C(Nn1cnnc1)c1ccc([N+](=O)[O-])cc1,22.3% (inactive)
9,COc1cc(OC)cc(C(=O)NNC(=O)Cc2cccs2)c1,1.69% (inactive)
10,COc1ccccc1CCNC(=O)C(=O)NCCC1CCCCN1S(=O)(=O)c1cccs1 (configuration not stated),57.5% (active)
11,COc1ccc(CNC(=O)C2CCN(C(=O)c3ccco3)CC2)cc1,14.6% (inactive)
12,O=C(COC(=O)COc1ccccc1F)Nc1cccc(S(=O)(=O)N2CCCCC2)c1,-4.71% (inactive)
13,COc1cc(C)ccc1OCC(=O)OCC(=O)c1ccc[nH]1,11.8% (inactive)
14,COc1ccc(CCn2c(=N)c(C(=O)NCC3CCCO3)cc3c(=O)n4cccc(C)c4nc32)cc1OC (configuration not stated),10.8% (inactive)
15,CC(C)CC[n+]1ccn(C2=C([O-])c3ccccc3C(=O)/C2=N\S(=O)(=O)c2ccccc2)c1,79.9% (active)
16,O=C(Nc1nnc(C2=COCCO2)o1)c1ccc([N+](=O)[O-])s1,88.5% (active)
17,O=C(Oc1ccc(Br)cc1C(=S)N1CCOCC1)c1cccc([N+](=O)[O-])c1,18.1% (inactive)
18,CC1CCCCC1NC(=O)Cn1c(=O)cnc2ccccc21 (configuration not stated),7.4% (inactive)
19,O=C(OCC(=O)N1CCCCCC1)c1ccc(Cl)nc1,9.15% (inactive)
20,CC(C)CC1NC(=O)c2cc(Cl)ccc2-n2c1nc1ccccc1c2=O (configuration not stated),4.11% (inactive)
21,COc1cccc(C(=O)OCC(=O)c2[nH]c(C)c(C(C)=O)c2C)c1,12.8% (inactive)
